Test system: Drosophila S2 cl14 SmoIP sensor cells
Experiment: normalized SmoIP GFP fluorescence (untreated unstimulated = 0%, untreated Hh-stimulated = 100%); higher = more Smo activation sensor fluorescence
Conditions: compound concentration: 2 uM, 24 h
[1] = stimulation: Hh conditioned medium (+Hh)
[2] = stimulation: mock conditioned medium (-Hh)
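Further: flow cytometry read-out as median GFP intensity of gated cells, compounds added 30 min before Hh-conditioned or mock medium, mock-treated cells serving as unstimulated baseline.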

SMILES	normalized SmoIP GFP fluorescence [1] [%]	normalized SmoIP GFP fluorescence [2] [%]
CNC(=O)CN1CCC(Oc2cc3c(Nc4cccc(Cl)c4F)ncnc3cc2OC)CC1	112	-3.72
CC(C)C1CCC(C(=O)N[C@H](Cc2ccccc2)C(=O)O)CC1 (stereo partly specified) [Nateglinide(Starlix)]	110	-4.71
O=C1C(=O)N(Cc2ccc(Cl)c(Cl)c2)c2ccccc21 [apoptosis-activator-2]	103	-2.82
O=C1NC(=O)/C(=C/c2ccc3nccc(-c4ccncc4)c3c2)S1	175	2.43
O=C(CSc1nc2c(c(=O)n1-c1ccccc1)SCC2)Nc1ccc(-c2ccccc2)cn1	110	-3.16
O=C(Oc1cc(S(=O)(=O)c2ccccc2)ccc1[N+](=O)[O-])c1ccc(Cl)cc1	146	7.6
CNC(=O)c1cc(COc2nnc(Nc3ccc(Cl)cc3)c3ccoc23)ccn1 [Telatinib-BAY-57-9352]	104	-14.3
c1ccc(-c2nn3c(c2-c2ccnc4cc(OCCN5CCOCC5)ccc24)CCC3)nc1	137	30.2

Reference: the supplement of paper PMC5662767
